# PubChem BioAssay (NCATS)
# Results filed as inconclusive are left out. A call without a number means that no potency is given here. Some compounds were tested as several samples or in several runs, with calls that do not always agree. Activity calls are given as the source filed them. Calls follow the shape of the dose curve; as a rule, active = well fitted inhibition curve with a large enough effect; inconclusive = small, poorly fitted or top-dose-only effect; inactive = flat fitted curve, though single readings scatter.
# Assay: P-glycoprotein substrates identified in KB-8-5-11 adenocarcinoma cell line, qHTS therapeutic library screen (AID 1346987); also: nearly all actives have a fitted effect of over 65% in size
# Details: KB-8-5-11 (P-gp overexpressing) viability, CellTiter-Glo, 72 h; series mostly up to 44.5 µM
# Summary of the method: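 Human cervical adenocarcinoma KB-8-5-11 cells, selected in colchicine to over-express P-gp and assayed without it, were exposed for 72 h to titrated compounds. An ATP-based luminescent viability signal gave AC50.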
# Potency is read from the fitted curve at half-maximal effect.
row,Structure (SMILES),Potency
1,Cc1cc(C)c(NC(=O)C[C@H](CC(=O)O)c2cccc3ccccc23)c(C(=O)N2CCC3(CCCC3)CC2)c1,inactive
2,CN1CCC(OC(=O)C(Oc2ccc(Cl)cc2)Oc2ccc(Cl)cc2)CC1,inactive
3,CC(=O)Nc1c(I)c(C(=O)N[C@H]2C(O)O[C@H](CO)[C@@H](O)[C@@H]2O)c(I)c(N(C)C(C)=O)c1I (stereo not given in full),inactive
4,NC(N)=NCC1COc2ccccc2O1 (stereo not given),inactive
5,NC(=S)NS(=O)(=O)c1ccc(N)cc1,inactive
6,CC(=O)Oc1cccc(C(=O)O)c1OC(C)=O,inactive
7,NC(=O)C1c2ccccc2CCc2ccccc21,inactive
8,O=C(NNCNNC(=O)c1ccncc1)c1ccncc1,inactive
9,C=CC1=C(C(=O)O)N2C(=O)[C@@H](NC(=O)/C(=N/OCC(=O)O)c3csc(N)n3)[C@H]2SC1 (stereo in doubt),inactive
10,CCOc1ccc(S(=O)(=O)O)c2cccnc12,inactive
11,CC[C@H]1OC(=O)[C@H](C)[C@@H](O[C@H]2C[C@@](C)(OC)[C@@H](O)[C@H](C)O2)[C@H](C)[C@@H](O[C@@H]2O[C@H](C)C[C@H](N(C)C)[C@H]2O)[C@](C)(O)C[C@@H](C)CN(C)[C@H](C)[C@@H](O)[C@]1(C)O,inactive
12,CCCCC(CC)COS(=O)(=O)O (stereo not given),inactive
13,CCOC(=O)Oc1c(OC)cc(C(=O)O[C@@H]2C[C@@H]3CN4CCc5c([nH]c6cc(OC)ccc56)[C@H]4C[C@@H]3[C@H](C(=O)OC)[C@H]2OC)cc1OC,inactive
14,CC[C@H]1OC(=O)C[C@@H](O)[C@H](C)[C@@H](O[C@@H]2O[C@H](C)[C@@H](O[C@H]3C[C@@](C)(O)[C@@H](O)[C@H](C)O3)[C@H](N(C)C)[C@H]2O)[C@@H](CC=O)C[C@@H](C)C(=O)/C=C/C(C)=C/[C@@H]1CO[C@@H]1O[C@H](C)[C@@H](O)[C@@H](OC)[C@H]1OC,inactive
15,CC(=C\c1ccccc1)/C=C1/SC(=S)N(CC(=O)O)C1=O,inactive
16,CO/N=C(\C(=O)N[C@@H]1C(=O)N2C(C(=O)O)=C(CSc3nnnn3C)CS[C@H]12)c1csc(N)n1,inactive
17,N=C(N)c1ccc(/C=C/c2ccc(C(=N)N)cc2O)cc1,18.4 µM (active)
18,OC[C@H]1O[C@@H]2O[C@H]3[C@H](O)[C@@H](O)[C@@H](O[C@H]4[C@H](O)[C@@H](O)[C@@H](O[C@H]5[C@H](O)[C@@H](O)[C@@H](O[C@H]6[C@H](O)[C@@H](O)[C@@H](O[C@H]7[C@H](O)[C@@H](O)[C@@H](O[C@H]1[C@H](O)[C@H]2O)O[C@@H]7CO)O[C@@H]6CO)O[C@@H]5CO)O[C@@H]4CO)O[C@@H]3CO,inactive
19,CC(C)(CO)[C@@H](O)C(=O)NCCC(=O)NCCSSCCNC(=O)CCNC(=O)[C@H](O)C(C)(C)CO,inactive
20,CN1CCCC(CN2c3ccccc3Sc3ccccc32)C1 (stereo not given),inactive

row,Structure (SMILES),Potency
1,CCc1ncnc2cc(OC)c(OC)cc12,inactive
2,CCCCCCCCCCCC(=O)OCC(O)CO (stereo not given),inactive
3,O=C(OC[C@H]1O[C@](O)(COC(=O)c2cccnc2)[C@@H](OC(=O)c2cccnc2)[C@@H]1OC(=O)c1cccnc1)c1cccnc1,inactive
4,C=C1c2c(Cl)ccc(O)c2C(O)=C2C(=O)[C@]3(O)C(O)=C(C(N)=O)C(=O)[C@@H](N(C)C)[C@@H]3[C@@H](O)[C@H]12,inactive
5,COc1ccc2cc([C@H](C)CO)ccc2c1,inactive
6,CC[C@@H]1/C=C(\C)C[C@H](C)C[C@H](OC)[C@H]2O[C@@](O)(C(=O)C(=O)N3CCCC[C@H]3C(=O)O[C@H](/C(C)=C/[C@@H]3CC[C@@H](Cl)[C@H](OC)C3)[C@H](C)[C@@H](O)CC1=O)[C@H](C)C[C@@H]2OC,inactive
7,CCOC(=O)[C@@H](N)CS,inactive
8,CCCCCCCCCCCCCC(=O)OCC(COP(=O)([O-])OCC[N+](C)(C)C)OC(=O)CCCCCCCCCCCCC (stereo not given),inactive
9,CC1(C)[C@H]2CC[C@]1(C)[C@H](O)C2,inactive
10,OC1OC[C@@H](O)[C@H](O)[C@@H]1O (stereo not given in full),inactive
11,NCC[C@H](O)C(=O)N[C@@H]1C[C@H](N)[C@@H](O[C@H]2O[C@H](CN)CC[C@H]2N)[C@H](O)[C@H]1O[C@H]1O[C@H](CO)[C@@H](O)[C@H](N)[C@H]1O,inactive
12,NCCN,inactive
13,CC(C)(C)c1ccc(CN2CCN(C(c3ccccc3)c3ccc(Cl)cc3)CC2)cc1 (stereo not given),23.1 µM (active) and inactive
14,Cc1ccc(S(=O)(=O)NCl)cc1,inactive
15,CC(CC=O)CCCC(C)(C)O (stereo not given),inactive
16,Cc1ncc[nH]1,inactive
17,CN1c2c(nc(N)[nH]c2=O)NCC1CNc1ccc(C(=O)NC(CCC(=O)O)C(=O)O)cc1 (stereo not given),inactive
18,CO/N=C(\C(=O)N[C@@H]1C(=O)N2C(C(=O)O)=C(CSC(=O)c3ccco3)CS[C@H]12)c1csc(N)n1,inactive
19,COc1ccc(/C=C/C(=O)OCCC(C)C)cc1,inactive
20,CCCCC/C=C\C/C=C\C/C=C\CCCCC(=O)O,inactive
